This is a sample that favours compounds with a hit; in the whole collection about 3.6% have one here.
BJeLR viability = kills HRASV12-expressing BJeLR cells | 0.17% of 300,000 active | inhibition, % (no concentration beside the values) | BJeLR (HRASV12) viability, CellTiter-Glo ATP luminescence, 48 h; in the data active = inhibition above about 50%; inconclusive = no clear call, values can overlap the other calls
BoNT F protease = BoNT F light chain protease inhibition. Multiplex microsphere protease cleavage assay, flow cytometry. inhibition, % at 10 µM. 0.22% of 360,000 active; in the data active = inhibition above about 35%, passing the limit was not always enough; inconclusive = no clear call, values can overlap the other calls; note: plate controls were buffer without enzyme for full effect and enzyme alone for no effect
Anthrax LF prot = blocks Bacillus anthracis lethal factor protease; inhibition, % at 10 µM; multiplex microsphere protease cleavage assay, LF; P15917; 0.12% of 360,000 active; note: plate controls were buffer without enzyme for full effect and enzyme alone for no effect
BoNT-A LC inh2 = blocks Botulinum neurotoxin A light chain protease; 0.17% of 360,000 active; inhibition, % at 10 µM; multiplex microsphere protease substrate cleavage, flow cytometry; note: plate controls were buffer without enzyme for full effect and enzyme alone for no effect
3CLpro inhibitor = SARS-CoV 3CLpro protease inhibition; P0C6X7; recombinant SARS-CoV 3CLpro, quenched FRET peptide cleavage; inhibition, % at 6 µM; 0.14% of 290,000 active; in the data active = inhibition above about 12%
Autofluor counter = counter-screen for toxin protease inhibitors: compound fluorescence. compound autofluorescence counterscreen, microsphere flow cytometry; active compounds read high. fluorescence intensity (test concentration not listed). 3.1% of 360,000 active. AID 624483; in the data active = fluorescence intensity above about 16000; inconclusive = no clear call, values can overlap the other calls
Active calls of the source: *; u = inconclusive; x = no result shown. Cut-off read from the data, not from the text of the source, unless noted: active = inhibition above about 30%; inconclusive = no clear call, values can overlap the other calls; inactive = below that.

SMILES	BJeLR viability	BoNT F protease	Anthrax LF prot	BoNT-A LC inh2	3CLpro inhibitor	Autofluor counter
CCn1c(SCC(=O)Nc2nc(C)cs2)nnc1C(NC(=O)c1ccccc1Cl)C(C)C (stereo unspecified)	-2	-6	-2	-1	-5	2432
OC(COc1cccc2ccccc12)CN1CCN(c2ccccc2Cl)CC1 (stereo unspecified)	-4	u	5	-2	1	4529
COCCCNC(=O)C1C2C=CC3(CN(Cc4ccc(C)cc4)C(=O)C13)O2 (stereo unspecified)	-4	-1	-2	-1	-7	23422*
C/C(=N\NS(=O)(=O)c1ccc(Cl)c([N+](=O)[O-])c1)c1cc2ccccc2o1	13	-12	0	u	6	22417*
O=C(Nc1ccc2c(c1)OCO2)N1CCN(c2ncccn2)CC1	5	2	0	1	-3	22918*
Cc1ccc(CNC(=O)c2ccc(S(=O)(=O)N3CCCCC3)cc2)cc1	x	23	0	3	x	5483
CC(=O)O/N=C/c1c(N2CCOCC2)n(C)c2ccccc12	-1	-1	-6	-2	8	23889*
NC(=S)NNC(=O)c1cccc(Cl)c1	1	x	x	x	-5	x
CN1CCN(S(=O)(=O)c2cccc(S(=O)(=O)c3cccc(S(=O)(=O)N4CCN(C)CC4)c3)c2)CC1	-5	0	0	-1	6	21260*
Cc1ccc(NC(=O)NC(=O)CSc2nnnn2C)c(C)c1	-1	0	-1	0	2	20545*
CC1CCCN(C(=O)C(=O)c2cn(CC(=O)N3CCCCCC3)c3ccccc23)C1 (stereo unspecified)	-9	13	28	35*	-6	7036
O=C(CCn1c(=S)[nH]c2ccccc2c1=O)NCC1CCCO1 (stereo unspecified)	-7	5	-1	5	3	21058*
Cc1ccc(NC(=O)CN(C)CC(=O)N(C)Cc2ccccc2)cc1	x	-3	3	4	x	5118
CCSC(=O)N1c2ccc(OC)cc2C=CC1C#N (stereo unspecified)	x	1	-2	0	x	3730
CCOC(=O)c1sc2nc(C)nc(NCc3ccc(F)cc3)c2c1C	-15	-1	-6	-1	2	4575
Cc1ccc(S(=O)(=O)N2CCN(C(=O)COC(=O)Cc3cccc(C(F)(F)F)c3)CC2)c(C)c1	-9	-3	0	-1	x	5275
O=C(OCc1cccc(F)c1)c1ccc2c(c1)-c1ccccc1C2=O	5	3	3	4	2	22813*
COc1ccc(-c2ccc(SCC(=O)NCc3ccco3)nn2)cc1	1	-4	-2	-2	0	24470*
CN(C)c1ccc(-c2noc(C3CCN(S(=O)(=O)c4ccc(C(=O)O)cc4)CC3)n2)cc1	-2	4	-4	u	4	22586*
CCCNC(=O)Cn1cnc2sc(C(=O)N3CCN(c4ccc(F)cc4)CC3)c(C)c2c1=O	-1	1	-1	0	5	20571*
Cc1cc(NC(=O)c2cc3ccccc3oc2=O)no1	x	4	1	-1	-5	5403
O=C(Nc1ccsc1C(=O)O)c1ccccc1	11	2	4	0	-1	3038
CCOC(=O)CNC(=O)Cn1cnc2c(nnn2-c2cccc(OC)c2)c1=O	10	-1	-12	-1	-1	3755
COC(=O)c1cc2occc2n1Cc1c(F)cccc1Cl	x	x	x	x	0	x
COc1ccc(CC(Cc2ccc(OC)c(OC)c2)NC=O)cc1OC	x	-2	-3	0	x	3429
SMILES	BJeLR viability	BoNT F protease	Anthrax LF prot	BoNT-A LC inh2	3CLpro inhibitor	Autofluor counter
Cn1c2ccc(Cl)cc2c2nc3ccccc3nc21	8	18	25	40*	-4	4173
Cc1ccc(S(=O)(=O)N2CCOCC2)cc1C(=O)Nc1c(C)n(C)n(-c2ccccc2)c1=O	0	-3	-4	u	-3	22630*
CCCCn1c(O)c(C(CC)=NCc2cccnc2)c(=O)[nH]c1=O	6	1	0	0	0	22114*
Cc1ccccc1-c1nc(CN2CCC(C(=O)NCc3cccnc3)CC2)c(C)o1	-3	-3	-8	u	-3	22517*
COc1ccc(CN(Cc2cc3cc(OC)c(OC)cc3[nH]c2=O)C(=O)NC2CCCCC2)cc1	x	-1	-5	-1	2	22119*
COc1ccc(OCC(=O)N2CCN(C(=O)c3cccc4ccccc34)CC2)cc1	2	5	1	3	2	21547*
CC1(C)CC(=O)C2=C(C1)OC(N)=C(C#N)[C@@]21C(=O)N(CC(N)=O)c2ccccc21	6	-6	4	0	5	3515
O=C(CCNS(=O)(=O)c1ccc(OC(F)(F)F)cc1)NCCc1c[nH]c2ccccc12	x	-10	-3	-1	x	3672
CCNC(=O)C1(C)CCCCN1Cc1ccc(C#N)cc1 (stereo unspecified)	x	-8	-6	0	x	2932
CCCC(=O)c1c(NC)cc(C)oc1=O	4	-6	0	u	3	21049*
CCOC(=O)C1(Cc2cccc(F)c2)CCN(C(=O)c2cnc(C)cn2)CC1	0	-3	5	-1	-1	3592
CCOc1ccc(CCNC(=O)CN(C)S(=O)(=O)c2ccc3c(c2)CCC(=O)N3)cc1OCC	8	-2	-2	-2	2	23279*
CC(C)C[C@H](NC(=O)N1CCn2c1nc1ccccc12)C(=O)N1CCCCC1	-3	0	5	2	3	5041
O=C(Nc1ccsc1C(=O)N1CCCCCC1)c1ccccc1	3	-2	0	-1	1	16715*
COc1cc(C(=O)N(Cc2ccc(F)cc2)C2CCS(=O)(=O)C2)cc(OC)c1OC (stereo unspecified)	-6	-2	2	-2	2	17106*
Cc1cc(/C=N/n2cnnc2)c(C)n1-c1ccc(C(=O)O)cc1	-7	-2	-2	-2	0	23182*
Cc1ccc(N2C(=O)/C(=C\c3ccc(C(C)C)cc3)N=C2SC2CCOC2=O)cc1 (stereo unspecified)	-1	22	4	2	-2	9133
O=C(Nc1ccc2c(c1)OCO2)N1CCN(c2ccccc2)CC1	10	-5	0	-1	-3	2161
CSCCC(NS(=O)(=O)Cc1ccccc1)C(=O)NNc1ccccc1 (stereo unspecified)	x	-1	0	0	x	5508
c1ccc(Cn2nnc3c(N4CCN(Cc5ccc6c(c5)OCO6)CC4)ncnc32)cc1	5	-4	-1	-1	1	24167*
O=C(c1ccccc1)N1CCCC(C(=O)N2CCCCC2)C1 (stereo unspecified)	10	6	0	1	-1	4798

High-throughput results deposited in PubChem BioAssay by several laboratories.
